Measured values: PubChem BioAssay AID430 (Sanford-Burnham Center for Chemical Genomics, 2006)
Among all 63,000 compounds or so, about 1,100 (1.7%) were called active. Only a selection was taken, and actives are over-represented in it overall. Potency and affinity values are given separately. Unmarked numbers belong to inactive results. Cut-off read from the data, not from the text of the source: active = cytotoxicity above about 50%; inactive = the rest.

Assay: HPDE-C7 pancreatic duct cell viability loss – fluorescence, HTS (AID 430);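 note: cells exposed to compound for 48 hours before viability readout; 0% = vehicle and 100% = reference cytotoxic drug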
Settings: HPDE-C7 pancreatic duct cells viability, at 10 µM, hits give high values

Row | SMILES | cytotoxicity
1 | CCOC(=O)Nc1ccc2c(c1)Sc1ccccc1N2C(=O)CCN1CCOCC1 | 11.7%
2 | COc1cccc(CNC(=O)Cn2cccc2)c1 | -4.3%
3 | CCOC(=O)N1CCN(c2c(-c3ccccc3)c3cc(Cl)ccc3[nH]c2=O)CC1 | 7.4%
4 | C=C(C)COc1ccc(-c2nc(N)nc(C)c2Oc2ccccc2OC)c(O)c1 | -1.3%
5 | COc1cc(O)c(NC(C)=O)c2nonc12 | -7.7%
6 | CN(C)c1ccc(C2C=C(c3ccc(Cl)cc3OC(F)F)Nc3ncnn32)cc1 (stereo not given) | 52.1% (active)
7 | COc1ccc(OC)c(N/C(=N\c2nc(C)cc(C)n2)NC(=O)c2ccco2)c1 | -5.6%
8 | O=C(NCc1ccc2c(c1)OCO2)c1nnc(Cc2ccc(Cl)cc2)o1 | -0.3%
9 | COc1ccccc1N1CCN(C(=O)c2ccc(CS(=O)(=O)c3ccccc3OC)o2)CC1 | -8.2%
10 | N=c1n(CCOc2ccccc2)c2ccccc2n1CCN1CCOCC1 | -22.8%
11 | O=C(Nc1ccc(Cl)cc1)NC1CCCC1Cc1ccco1 (stereo not given) | 55% (active)
12 | CN(C(=O)C12CC3CC(CC(C3)C1)C2)C1CCS(=O)(=O)C1 (stereo not given) | -5.1%
13 | COc1ccc(-c2nc(N)nc(C)c2Oc2ccccc2Br)c(O)c1 | 87.7% (active)
14 | O=C(Oc1cccc2cccnc12)c1cccc(-n2cnnn2)c1 | 20.3%
15 | c1ccc2c(c1)[nH]c1c(N3CCCC3)ncnc12 | 0%
16 | CCOC(=O)C1=C(C)N=C2SC(C)C(=O)N2C1/C=C/c1ccccc1OC (stereo not given) | -8.3%
17 | Cc1ccc2nc3ccc(N4CCN(C)CC4)nn3c(=O)c2c1 | -2.8%
18 | c1ccc2[nH]c(-c3ccnc4ccccc34)nc2c1 | 3%
19 | CCCc1nnc(NC(=O)c2cccc(OC)c2)s1 | -16.1%
20 | COc1cccc(CC(NC(C)=O)C(=O)NC2CCN(c3nc(C)cc(C)c3C#N)CC2)c1 (stereo not given) | 8.9%
21 | COc1ccc(-c2nnc(NC(=O)c3ccc(S(=O)(=O)N4CCc5ccccc5C4)cc3)o2)cc1 | 40.7%
22 | CN(C)C(=O)N1CCC(C(=O)NCc2ccc(F)cc2)CC1 | -10.1%
23 | Fc1cccc(Cl)c1CSc1nnnn1-c1ccc2c(c1)OCO2 | 53.7% (active)
24 | COc1cc2[nH]c(=O)n(CCC(=O)N3CCN(c4cccc(C)c4C)CC3)c(=O)c2cc1OC | 0.4%
25 | O=C(C1CCN(c2nnc(-n3cccc3)s2)CC1)N1CCN(Cc2ccc3c(c2)OCO3)CC1 | -3.5%

Row | SMILES | cytotoxicity
26 | O=C(COC(=O)CCC(=O)c1ccc2c(c1)OCCO2)NCc1ccc2c(c1)OCO2 | -8.4%
27 | CCN(CC)S(=O)(=O)c1ccc(NC(=O)CSc2nnc(-c3ccc(F)cc3)o2)cc1 | -7.7%
28 | CN(C)c1ccc(S(=O)(=O)c2ccc(Cl)cc2)cc1 | 1%
29 | C=CCn1c(SCc2csc(C)n2)nc2scc(-c3ccc(C)o3)c2c1=O | 86.5% (active)
30 | Cn1c(N2CCCCC2)nc2c1c(=O)n(Cc1cccc(Br)c1)c(=O)n2C | -15.8%
31 | Cc1ccc(S(=O)(=O)NCC(C)NS(=O)(=O)c2ccc(C)cc2)cc1 (stereo not given) | -44.3%
32 | COc1cc(S(=O)(=O)Nc2cccnc2)ccc1F | -3.6%
33 | Cc1nc2ccc(N3C(=O)CCC3=O)cc2[nH]1 | -18.8%
34 | COc1ccc(C2=CC(c3ccc(F)cc3)n3nnnc3N2)cc1 (stereo not given) | -4%
35 | CCCCOc1ccc(S(=O)(=O)Nc2cc(OC)ccc2OC)cc1 | 31.3%
36 | Nc1c(S(=O)(=O)c2cccs2)c2nc3ccccc3nc2n1Cc1cccs1 | -1.9%
37 | COC(=O)C1C(c2ccccc2)C(C(=O)N2CCOCC2)C1c1ccccc1 (stereo not given) | -2.2%
38 | Cc1ccc(-c2noc(CSc3nc(N)cc(N)n3)n2)cc1 | -1.6%
39 | O=C(NCCCN1CCN(CCCNC(=O)c2ccc(F)cc2)CC1)c1ccc(F)cc1 | -6.2%
40 | Cc1ccc(C2NC(=O)c3ccccc3N2)s1 (stereo not given) | 55.9% (active)
41 | COc1ccc(C(C)=O)cc1COC(=O)c1cc(C)oc1C | 2.5%
42 | COc1ccc(S(=O)(=O)n2nc(OC(=O)c3c(-c4ccccc4Cl)noc3C)cc2N)cc1 | 63.1% (active)
43 | Cc1csc(NC(=O)CSc2ncnc3c2cnn3-c2ccccc2Cl)n1 | 19.7%
44 | COc1ccc(-n2nnc3c(SCC(=O)NCC4CCCO4)ncnc32)cc1 (stereo not given) | -2.3%
45 | COc1cc(CN2CCSCC2)cc(OC)c1OC | -9.5%
46 | O=C1NCCCC2c3c(cc(Br)c(O)c3Br)OC12N1CCOCC1 (stereo not given) | -5.7%
47 | CCOc1ccc2[nH]c(=O)c(CN(Cc3cccs3)C(CC)c3nnnn3C(C)(C)CC)cc2c1 (stereo not given) | 59% (active)
48 | N#CC(c1nc2ccccc2nc1N1CCCC1)S(=O)(=O)c1ccccc1 (stereo not given) | -10.1%
49 | Cn1c(=O)c2c(nc(N3CCCCCC3)n2CC(O)COc2ccccc2)n(C)c1=O (stereo not given) | 3.5%
50 | Cc1cccn2c(=O)c3cc(C#N)c(=N)n(CCN4CCOCC4)c3nc12 | 5%

Row | SMILES | cytotoxicity
51 | O=C(Nc1ccc(-c2noc(-c3cccs3)n2)cc1)c1cccnc1 | 53.2% (active)
52 | COc1cc(OC)cc(C(=O)Nc2ccccc2N2CCOCC2)c1 | -3.9%
53 | CCCOc1ccc(CSc2nnc(CCC)n2N)cc1 | -13.5%
54 | Cc1[nH]nc2c1C(Cc1ccccc1)C(C#N)=C(N)O2 (stereo not given) | -12.3%
55 | CCOC(=O)N1CCN(C(=O)CSc2nnc(Cc3cccn3C)n2CCc2ccccc2)CC1 | -10.2%
56 | CCCN1Cc2cccc(C(N)=O)c2C1=O | -14.7%
57 | COc1cccc2cc(C(=O)N3CCC(C)CC3)c(=O)oc12 | 36.9%
58 | CCCC(=O)c1ccc(N2CCN(C(=O)c3ccc(Br)cc3)CC2)c(F)c1 | -6.3%
59 | Cn1c(O)c(C=NC(CC(N)=O)C(=O)O)c(=O)n(C)c1=O (stereo not given) | -3.1%
60 | Clc1ccc2nc(CN3CCCc4ccccc43)cn2c1 | 23.1%
61 | CCOC(=O)Nc1sc(=S)n(C)c1C | -8.2%
62 | COc1ccccc1N1CC(O)=C(c2nc3ccccc3c(=O)[nH]2)C1=N | 26.8%
63 | COC(=O)Cc1cc(=O)n(-c2nc3ccccc3[nH]2)[nH]1 | -3%
64 | CN1Cc2c(N3CCOCC3)nc(SCc3ccccc3)c(C#N)c2CC1(C)C | 51.3% (active)
65 | CCn1c(SCc2nc3ccccc3[nH]2)nnc1-c1ccccc1OC | -14.9%
66 | CC(=O)Nc1cnc2ccccc2n1 | -6.4%
67 | COc1ccc(Cl)cc1NC(=O)C1CCCN(S(=O)(=O)c2cccc3nonc23)C1 (stereo not given) | -12.6%
68 | c1ccc(-c2noc(CN3CCN(c4ccccc4)CC3)n2)cc1 | -1.5%
69 | c1ccc(Cn2nnc3c(N4CCN(Cc5ccc6c(c5)OCO6)CC4)ncnc32)cc1 | 11.9%
70 | CC1(C)Cc2c(C#N)c(N3CCN(C(=O)c4ccccc4)CC3)nc(-c3ccco3)c2CS1 | 11.4%
71 | CCc1nnc(NC(=O)CSc2nc(C)c3c(c2C#N)CCCC3)s1 | 76.3% (active)
72 | CCOC(=O)c1sc2nc(NC(=O)C3CCCCC3)sc2c1C | 66.7% (active)
73 | O=C(COc1ccc(-c2nnco2)cc1)N1CCN(S(=O)(=O)c2ccccc2)CC1 | -13%
74 | CCOc1ccc(NS(=O)(=O)c2ccc(NS(C)(=O)=O)cc2)cc1 | -4.7%
75 | O=C(O)C1CCN(c2nc(-c3ccccc3)nc3c2oc2ccccc23)CC1 | 23.4%

Row | SMILES | cytotoxicity
76 | O=C(CC(O)(c1ccccc1)C(F)(F)C(F)F)c1cccs1 (stereo not given) | 2.3%
77 | COc1ccc(C2CC(=O)c3c([nH]c(C(=O)OC(C)C)c3C)C2)cc1OC (stereo not given) | -7.1%
78 | O=C(c1ccc(Cl)cc1)C1CCN(C(=O)NC2CCCCC2)CC1 | -11.6%
79 | Cc1cccc(OCCc2nnc(N)s2)c1C | -15.8%
80 | Cc1[nH]c2ccccc2c1NC(=O)CN1CCN(c2cccc(C(F)(F)F)c2)CC1 | 62.1% (active)
81 | O=C(Nc1c(F)cc(F)cc1Br)c1cc(-c2ccc(O)cc2)on1 | 54.4% (active)
82 | O=C(CCNC(=O)Cn1ccc2ccccc2c1=O)NCCCN1CCN(c2ccccc2F)CC1 | -10.7%
83 | CCCCNC(=O)c1cc2c(=O)n3cccc(C)c3nc2n1C | -12.6%
84 | Cc1nc2ccccc2c2oc(C(=O)N3CCc4ccccc43)cc12 | 0.3%
85 | CN1C(=O)c2cccc(NC(=O)Cc3ccccc3)c2C1=O | -1.7%
86 | Cc1[nH]n2c(=O)cc(C(C)C)nc2c1-c1ccccc1 | 12.7%
87 | COc1ccc(C2C=C(c3ccccc3)Nc3nnnn32)cc1 (stereo not given) | -3.3%
88 | Cn1c(C(=O)NC2CCCC2)cc2c(=O)n(C)c3ccccc3c21 | 3.5%
89 | COc1ccc(C2c3c(oc4c(C)cc(C)cc4c3=O)C(=O)N2Cc2cccnc2)cc1OC (stereo not given) | 43.3%
90 | CSc1cccc(NC(=O)CSc2nc3ccccc3o2)c1 | -17.5%
91 | COc1cccc(OCc2nnc(SCC(=O)OC3CCCCC3)n2C)c1 | -7.5%
92 | CC(=O)NC(CCS(C)(=O)=O)C(=O)Nc1c(C)cccc1C (stereo not given) | 10.4%
93 | CCCCN(C(=O)NC(=O)Nc1c(C)cc(C)cc1C)S(C)(=O)=O | 4.6%
94 | CN1CCN(/C=C2\SC(=S)NC2=O)CC1 | -23.4%
95 | Cc1cccc(N(C(=O)Cn2nnc3ccccc32)C(C(=O)NCc2ccco2)c2ccncc2)c1 (stereo not given) | 5.1%
96 | COc1ccccc1CN1C(=O)[C@@H]2C(CCC(N)=O)NC3(C(=O)Nc4c3ccc(Cl)c4C)[C@@H]2C1=O (stereo not given in full) | -5.3%
97 | Cc1ccc(C2CC(=O)NC(SCC(=O)OCc3ccccc3)=C2C#N)o1 (stereo not given) | 59.6% (active)
98 | Cc1n[nH]c(=O)nc1NCc1ccccc1 | -20.4%
99 | COC(=O)C1=C(C)NC(C)=C(C(=O)OC)C1c1ccc(OC(=O)c2ccco2)cc1 | -0.4%
100 | Cc1ccc(S(=O)(=O)N2CCN(C(=O)COC(=O)COc3ccccc3)CC2)cc1 | 7.4%
